# In PMC7862700, “An all-to-all approach to the identification of sequence-specific readers for epigenetic DNA modifications on cytosine”:
# Experiments:
# Experiment in all cases: DAPPL (digital affinity profiling via proximity ligation, sequencing); 10 mM Tris-HCl pH 7.5, 50 mM NaCl, 1 mM DTT, 4% glycerol, room temperature, 30 min; GST-TFs on glutathione beads, 16-mer random dsDNA library, 0.1% formaldehyde crosslink after washing; high values mean tight binding
# FLI1 = biological target: T1, FLI1 (Homo sapiens, UniProt Q01543 1-452); conditions: protein: recombinant; tags: N-terminal GST; dsDNA, one strand shown
# T1 sequence: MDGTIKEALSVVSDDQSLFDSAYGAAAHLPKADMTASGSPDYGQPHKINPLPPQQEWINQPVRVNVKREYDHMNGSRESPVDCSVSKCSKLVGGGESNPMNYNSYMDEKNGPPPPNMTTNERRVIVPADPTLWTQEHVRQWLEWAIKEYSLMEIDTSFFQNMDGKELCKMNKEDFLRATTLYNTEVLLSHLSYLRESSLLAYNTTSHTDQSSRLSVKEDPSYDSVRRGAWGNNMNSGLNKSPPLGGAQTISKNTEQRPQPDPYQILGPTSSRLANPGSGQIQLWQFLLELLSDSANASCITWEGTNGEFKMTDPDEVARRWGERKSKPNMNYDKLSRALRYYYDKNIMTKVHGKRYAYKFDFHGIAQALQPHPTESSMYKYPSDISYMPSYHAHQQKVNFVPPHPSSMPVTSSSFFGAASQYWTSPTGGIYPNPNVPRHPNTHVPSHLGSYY
# How it was run: (§1)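 The binding signal reported is, for every hexamer, its read frequency for a factor over its read frequency for the tag-only sample. Reads came from pools of yeast-expressed, GST-fused human transcription factors on glutathione beads, barcoded with DNA and mixed with that sample, which were incubated with 200 nmole of a random double-stranded 16-mer DNA library in Tris/NaCl/DTT/glycerol buffer at room temperature for 30 min. After washing, the pools were crosslinked with 0.1% formaldehyde, proximity-ligated with BsaI/T4 ligase for 1 h at 37 °C, PCR-amplified and sequenced on an Illumina NextSeq500.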
# ELK1 = biological target: T2, ELK1 (Homo sapiens, UniProt P19419 1-428); conditions: protein: recombinant; tags: N-terminal GST; dsDNA, one strand shown
# T2 sequence: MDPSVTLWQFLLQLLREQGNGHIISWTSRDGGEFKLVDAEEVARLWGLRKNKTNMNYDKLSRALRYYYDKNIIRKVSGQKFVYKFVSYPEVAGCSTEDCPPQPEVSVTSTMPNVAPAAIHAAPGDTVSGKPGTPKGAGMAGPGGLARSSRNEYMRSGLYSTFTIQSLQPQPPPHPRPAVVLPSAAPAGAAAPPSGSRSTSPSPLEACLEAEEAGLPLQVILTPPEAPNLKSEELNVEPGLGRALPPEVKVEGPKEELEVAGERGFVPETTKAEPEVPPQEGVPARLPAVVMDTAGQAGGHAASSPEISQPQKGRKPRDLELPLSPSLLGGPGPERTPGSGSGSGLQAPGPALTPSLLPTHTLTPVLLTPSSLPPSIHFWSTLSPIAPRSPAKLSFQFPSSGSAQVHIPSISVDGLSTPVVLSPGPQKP
# How it was run: as §1
# GABPA = biological target: T3, GABPA (Homo sapiens, UniProt Q06546 1-454); conditions: protein: recombinant; tags: N-terminal GST; dsDNA, one strand shown
# T3 sequence: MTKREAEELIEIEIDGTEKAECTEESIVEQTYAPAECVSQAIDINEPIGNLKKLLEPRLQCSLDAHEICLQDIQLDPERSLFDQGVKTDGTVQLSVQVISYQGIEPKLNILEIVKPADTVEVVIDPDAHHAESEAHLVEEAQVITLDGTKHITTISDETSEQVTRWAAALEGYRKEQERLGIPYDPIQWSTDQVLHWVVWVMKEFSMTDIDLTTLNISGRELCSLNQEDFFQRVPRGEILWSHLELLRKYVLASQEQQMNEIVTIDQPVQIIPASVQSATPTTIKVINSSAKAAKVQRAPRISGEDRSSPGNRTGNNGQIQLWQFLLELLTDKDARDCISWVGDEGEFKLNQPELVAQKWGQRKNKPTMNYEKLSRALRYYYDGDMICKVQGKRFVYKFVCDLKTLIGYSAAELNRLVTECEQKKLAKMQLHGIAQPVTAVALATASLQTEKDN
# How it was run: as §1
# ERG = biological target: T4, ERG (Homo sapiens, UniProt P11308 1-479); conditions: protein: recombinant; tags: N-terminal GST; dsDNA, one strand shown
# T4 sequence: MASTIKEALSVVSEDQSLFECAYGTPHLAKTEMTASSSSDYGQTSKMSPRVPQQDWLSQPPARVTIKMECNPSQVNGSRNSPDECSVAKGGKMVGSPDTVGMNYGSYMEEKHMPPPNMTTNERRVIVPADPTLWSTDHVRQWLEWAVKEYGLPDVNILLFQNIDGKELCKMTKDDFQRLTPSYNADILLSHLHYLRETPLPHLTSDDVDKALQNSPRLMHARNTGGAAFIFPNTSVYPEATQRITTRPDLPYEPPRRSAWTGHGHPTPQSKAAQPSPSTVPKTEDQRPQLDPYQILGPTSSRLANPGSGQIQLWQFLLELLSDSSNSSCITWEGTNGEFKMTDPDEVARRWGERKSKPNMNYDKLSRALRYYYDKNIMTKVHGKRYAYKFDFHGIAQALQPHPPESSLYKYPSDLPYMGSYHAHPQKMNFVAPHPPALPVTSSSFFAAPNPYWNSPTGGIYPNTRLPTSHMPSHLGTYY
# How it was run: as §1
# ELF1 = ELF1 (Homo sapiens, UniProt P32519 1-619); conditions: protein: recombinant; tags: N-terminal GST; dsDNA, one strand shown
# How it was run: as §1
# EHF = biological target: T5, EHF (Homo sapiens, UniProt Q9NZC4 1-300); conditions: protein: recombinant; tags: N-terminal GST; dsDNA, one strand shown
# T5 sequence: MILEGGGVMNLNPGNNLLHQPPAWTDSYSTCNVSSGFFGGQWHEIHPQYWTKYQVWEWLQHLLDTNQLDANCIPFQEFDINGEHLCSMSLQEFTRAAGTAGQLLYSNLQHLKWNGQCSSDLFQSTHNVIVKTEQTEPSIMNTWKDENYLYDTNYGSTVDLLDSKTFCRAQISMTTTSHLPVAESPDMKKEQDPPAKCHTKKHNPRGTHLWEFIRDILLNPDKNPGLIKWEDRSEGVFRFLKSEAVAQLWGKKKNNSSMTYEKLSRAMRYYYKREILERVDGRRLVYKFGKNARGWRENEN
# How it was run: as §1
# SPI1 = SPI1 (Homo sapiens, UniProt P17947 1-270); conditions: protein: recombinant; tags: N-terminal GST; dsDNA, one strand shown
# How it was run: as §1
# SPIB = SPIB (Homo sapiens, UniProt Q01892 1-262); conditions: protein: recombinant; tags: N-terminal GST; dsDNA, one strand shown
# How it was run: as §1
# ELK3 = biological target: T6, ELK3 (Homo sapiens, UniProt P41970 1-407); conditions: protein: recombinant; tags: N-terminal GST; dsDNA, one strand shown
# T6 sequence: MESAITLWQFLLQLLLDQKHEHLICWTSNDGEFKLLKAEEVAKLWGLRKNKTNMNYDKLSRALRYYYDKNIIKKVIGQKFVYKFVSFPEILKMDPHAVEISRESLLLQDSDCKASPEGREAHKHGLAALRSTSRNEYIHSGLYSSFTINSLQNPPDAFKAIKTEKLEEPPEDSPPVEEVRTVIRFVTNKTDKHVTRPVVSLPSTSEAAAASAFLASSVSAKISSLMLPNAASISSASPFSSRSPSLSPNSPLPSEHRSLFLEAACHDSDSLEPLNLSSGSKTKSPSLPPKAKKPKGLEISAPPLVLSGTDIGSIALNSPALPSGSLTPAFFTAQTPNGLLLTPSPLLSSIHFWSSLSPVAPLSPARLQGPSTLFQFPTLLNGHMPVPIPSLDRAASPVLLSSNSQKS
# How it was run: as §1
# FEV = biological target: T7, FEV (Homo sapiens, UniProt Q99581 1-238); conditions: protein: recombinant; tags: N-terminal GST; dsDNA, one strand shown
# T7 sequence: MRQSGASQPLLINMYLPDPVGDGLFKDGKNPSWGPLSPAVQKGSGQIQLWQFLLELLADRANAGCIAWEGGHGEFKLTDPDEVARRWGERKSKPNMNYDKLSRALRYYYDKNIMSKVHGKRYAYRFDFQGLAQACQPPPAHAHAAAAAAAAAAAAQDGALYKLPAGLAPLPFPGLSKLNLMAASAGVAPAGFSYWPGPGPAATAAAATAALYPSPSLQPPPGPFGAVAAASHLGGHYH
# How it was run: as §1
# ETV5 = ETV5 (Homo sapiens, UniProt P41161 1-510); conditions: protein: recombinant; tags: N-terminal GST; dsDNA, one strand shown
# How it was run: as §1
# HSF1 = HSF1 (Homo sapiens, UniProt Q00613 1-529); conditions: protein: recombinant; tags: N-terminal GST; chain copies: 3; dsDNA, one strand shown
# How it was run: as §1
# SPIC = biological target: T8, SPIC (Homo sapiens, UniProt Q8N5J4 1-248); conditions: protein: recombinant; tags: N-terminal GST; dsDNA, one strand shown
# T8 sequence: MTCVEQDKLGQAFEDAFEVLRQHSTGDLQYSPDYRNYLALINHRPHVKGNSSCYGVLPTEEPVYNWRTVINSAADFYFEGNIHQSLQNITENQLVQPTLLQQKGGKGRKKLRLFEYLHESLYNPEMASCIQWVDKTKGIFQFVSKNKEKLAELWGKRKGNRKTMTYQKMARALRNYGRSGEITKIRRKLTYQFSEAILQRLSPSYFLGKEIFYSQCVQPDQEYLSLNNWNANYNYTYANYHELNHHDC
# How it was run: as §1
# ELF4 = ELF4 (Homo sapiens, UniProt Q99607 1-663); conditions: protein: recombinant; tags: N-terminal GST; dsDNA, one strand shown
# How it was run: as §1
# ELK4 = biological target: T9, ELK4 (Homo sapiens, UniProt P28324-2 1-405); conditions: protein: recombinant; tags: N-terminal GST; dsDNA, one strand shown
# T9 sequence: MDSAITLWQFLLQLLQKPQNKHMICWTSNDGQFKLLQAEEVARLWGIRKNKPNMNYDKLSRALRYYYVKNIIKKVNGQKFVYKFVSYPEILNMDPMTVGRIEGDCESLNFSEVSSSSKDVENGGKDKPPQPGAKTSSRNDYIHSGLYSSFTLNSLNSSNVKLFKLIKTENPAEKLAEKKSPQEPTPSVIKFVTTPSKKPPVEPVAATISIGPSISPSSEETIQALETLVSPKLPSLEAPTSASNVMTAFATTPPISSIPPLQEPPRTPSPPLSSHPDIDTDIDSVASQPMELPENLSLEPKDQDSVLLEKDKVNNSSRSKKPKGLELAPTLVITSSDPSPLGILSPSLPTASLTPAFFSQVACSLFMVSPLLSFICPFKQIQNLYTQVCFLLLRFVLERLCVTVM
# How it was run: as §1
# ETV2 = biological target: T10, ETV2 (Homo sapiens, UniProt O00321 1-342); conditions: protein: recombinant; tags: N-terminal GST; dsDNA, one strand shown
# T10 sequence: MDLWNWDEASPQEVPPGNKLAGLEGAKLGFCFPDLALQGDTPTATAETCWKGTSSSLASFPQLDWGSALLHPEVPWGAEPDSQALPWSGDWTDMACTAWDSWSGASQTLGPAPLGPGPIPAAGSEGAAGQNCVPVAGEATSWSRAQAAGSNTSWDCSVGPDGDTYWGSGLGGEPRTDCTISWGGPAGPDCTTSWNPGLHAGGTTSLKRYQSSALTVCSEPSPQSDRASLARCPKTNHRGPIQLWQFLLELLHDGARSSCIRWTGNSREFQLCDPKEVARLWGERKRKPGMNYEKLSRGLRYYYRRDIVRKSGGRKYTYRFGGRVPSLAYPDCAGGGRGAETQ
# How it was run: as §1
# ELF3 = biological target: T11, ELF3 (Homo sapiens, UniProt P78545 1-371); conditions: protein: recombinant; tags: N-terminal GST; dsDNA, one strand shown
# T11 sequence: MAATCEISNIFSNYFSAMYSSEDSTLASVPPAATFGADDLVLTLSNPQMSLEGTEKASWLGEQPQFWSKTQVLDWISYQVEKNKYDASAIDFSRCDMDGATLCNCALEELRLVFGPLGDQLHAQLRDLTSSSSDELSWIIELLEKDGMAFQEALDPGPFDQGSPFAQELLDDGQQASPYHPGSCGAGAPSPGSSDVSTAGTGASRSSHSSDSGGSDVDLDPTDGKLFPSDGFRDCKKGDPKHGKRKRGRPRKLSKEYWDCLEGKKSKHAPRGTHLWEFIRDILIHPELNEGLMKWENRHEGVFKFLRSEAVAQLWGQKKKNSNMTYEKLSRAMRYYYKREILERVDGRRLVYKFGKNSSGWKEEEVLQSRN
# How it was run: as §1
# CRX = CRX (Homo sapiens, UniProt O43186 1-299); conditions: protein: recombinant; tags: N-terminal GST; dsDNA, one strand shown
# How it was run: as §1
# ETV1 = ETV1 (Homo sapiens, UniProt P50549 1-477); conditions: protein: recombinant; tags: N-terminal GST; dsDNA, one strand shown
# How it was run: as §1
# Chain of ELF1 (P32519 whole entry): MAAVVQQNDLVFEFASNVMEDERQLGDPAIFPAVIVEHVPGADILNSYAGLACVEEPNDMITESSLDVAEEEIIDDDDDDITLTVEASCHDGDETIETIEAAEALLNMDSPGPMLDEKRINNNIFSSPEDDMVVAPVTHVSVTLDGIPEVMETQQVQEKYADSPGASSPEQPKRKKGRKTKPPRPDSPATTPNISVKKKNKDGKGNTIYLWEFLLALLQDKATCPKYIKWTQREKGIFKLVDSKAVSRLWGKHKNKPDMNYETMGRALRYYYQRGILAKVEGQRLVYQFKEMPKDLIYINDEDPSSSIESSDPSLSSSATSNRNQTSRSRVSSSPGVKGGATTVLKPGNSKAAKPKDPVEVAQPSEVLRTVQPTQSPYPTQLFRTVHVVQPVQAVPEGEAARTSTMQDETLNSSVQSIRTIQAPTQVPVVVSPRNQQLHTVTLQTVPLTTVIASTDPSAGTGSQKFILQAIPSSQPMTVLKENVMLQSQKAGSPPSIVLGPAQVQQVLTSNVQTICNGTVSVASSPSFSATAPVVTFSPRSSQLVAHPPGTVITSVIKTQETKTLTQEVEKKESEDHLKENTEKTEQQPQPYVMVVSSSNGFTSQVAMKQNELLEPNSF
# Chain of HSF1 (Q00613 whole entry): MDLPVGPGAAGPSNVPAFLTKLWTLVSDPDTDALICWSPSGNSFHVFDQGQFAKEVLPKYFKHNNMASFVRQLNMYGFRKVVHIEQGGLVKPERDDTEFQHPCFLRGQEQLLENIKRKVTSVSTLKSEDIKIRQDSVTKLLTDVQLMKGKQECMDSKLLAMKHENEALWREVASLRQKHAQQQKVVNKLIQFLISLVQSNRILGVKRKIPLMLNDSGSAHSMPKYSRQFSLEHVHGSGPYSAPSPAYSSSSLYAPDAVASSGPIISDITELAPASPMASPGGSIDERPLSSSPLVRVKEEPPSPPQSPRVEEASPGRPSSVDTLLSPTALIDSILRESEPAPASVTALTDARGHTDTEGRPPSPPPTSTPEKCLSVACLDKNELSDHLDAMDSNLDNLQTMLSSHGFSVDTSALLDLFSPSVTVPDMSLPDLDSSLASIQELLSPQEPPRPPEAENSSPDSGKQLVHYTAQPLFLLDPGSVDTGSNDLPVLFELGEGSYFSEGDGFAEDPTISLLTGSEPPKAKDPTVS
# Chain of ETV5 (P41161 whole entry): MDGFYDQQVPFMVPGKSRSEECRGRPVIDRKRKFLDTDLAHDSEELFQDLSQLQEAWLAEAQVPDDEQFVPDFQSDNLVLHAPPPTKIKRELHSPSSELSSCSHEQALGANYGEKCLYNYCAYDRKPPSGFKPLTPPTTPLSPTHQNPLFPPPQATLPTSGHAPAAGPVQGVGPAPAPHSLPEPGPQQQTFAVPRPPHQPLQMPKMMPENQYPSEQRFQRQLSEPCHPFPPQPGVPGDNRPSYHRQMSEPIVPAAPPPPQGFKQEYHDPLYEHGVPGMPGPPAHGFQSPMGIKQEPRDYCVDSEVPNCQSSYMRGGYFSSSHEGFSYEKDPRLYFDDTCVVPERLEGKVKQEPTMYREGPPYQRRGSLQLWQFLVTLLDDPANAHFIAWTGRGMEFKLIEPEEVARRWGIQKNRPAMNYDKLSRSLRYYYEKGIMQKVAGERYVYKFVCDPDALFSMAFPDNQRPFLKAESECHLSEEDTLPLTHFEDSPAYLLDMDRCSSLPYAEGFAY
# Chain of CRX (O43186 whole entry): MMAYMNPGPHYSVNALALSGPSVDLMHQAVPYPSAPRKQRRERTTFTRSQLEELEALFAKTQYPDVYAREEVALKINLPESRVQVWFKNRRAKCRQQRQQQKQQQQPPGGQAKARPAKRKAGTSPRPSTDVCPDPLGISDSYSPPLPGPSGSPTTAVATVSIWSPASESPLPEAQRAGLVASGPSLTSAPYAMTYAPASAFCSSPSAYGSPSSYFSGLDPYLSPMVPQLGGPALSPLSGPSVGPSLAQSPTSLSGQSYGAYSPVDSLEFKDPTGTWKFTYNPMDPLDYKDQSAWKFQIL
# Chain of ETV1 (P50549 whole entry): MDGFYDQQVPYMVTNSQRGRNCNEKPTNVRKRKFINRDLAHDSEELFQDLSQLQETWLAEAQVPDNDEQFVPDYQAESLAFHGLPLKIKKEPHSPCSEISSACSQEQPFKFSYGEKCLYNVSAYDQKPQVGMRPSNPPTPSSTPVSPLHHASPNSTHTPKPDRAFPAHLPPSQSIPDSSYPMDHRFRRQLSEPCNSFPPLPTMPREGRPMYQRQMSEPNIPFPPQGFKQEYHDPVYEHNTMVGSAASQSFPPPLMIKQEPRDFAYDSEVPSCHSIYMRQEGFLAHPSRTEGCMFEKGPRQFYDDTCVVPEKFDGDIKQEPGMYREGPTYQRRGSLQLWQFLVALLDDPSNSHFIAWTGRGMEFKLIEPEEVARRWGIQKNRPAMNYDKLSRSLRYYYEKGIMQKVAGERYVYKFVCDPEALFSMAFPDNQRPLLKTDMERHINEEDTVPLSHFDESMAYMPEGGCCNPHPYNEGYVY
# Chain of ELF4 (Q99607 whole entry): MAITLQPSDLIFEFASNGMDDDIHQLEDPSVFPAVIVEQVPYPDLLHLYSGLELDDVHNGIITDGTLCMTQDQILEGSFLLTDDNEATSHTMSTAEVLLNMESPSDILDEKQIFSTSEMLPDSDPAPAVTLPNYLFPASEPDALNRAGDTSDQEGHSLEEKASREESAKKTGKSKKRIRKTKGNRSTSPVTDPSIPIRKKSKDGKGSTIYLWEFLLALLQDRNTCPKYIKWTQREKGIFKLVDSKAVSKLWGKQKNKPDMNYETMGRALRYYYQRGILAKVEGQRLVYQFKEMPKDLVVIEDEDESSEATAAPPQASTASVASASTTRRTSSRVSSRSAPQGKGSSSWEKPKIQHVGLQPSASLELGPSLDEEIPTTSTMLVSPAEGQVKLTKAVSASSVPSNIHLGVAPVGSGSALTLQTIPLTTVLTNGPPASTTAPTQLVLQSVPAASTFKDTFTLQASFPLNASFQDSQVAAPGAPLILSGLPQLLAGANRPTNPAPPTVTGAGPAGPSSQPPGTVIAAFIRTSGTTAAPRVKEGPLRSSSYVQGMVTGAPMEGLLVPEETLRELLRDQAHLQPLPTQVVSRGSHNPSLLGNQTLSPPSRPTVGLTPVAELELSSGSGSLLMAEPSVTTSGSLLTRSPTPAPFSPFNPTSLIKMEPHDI
# Chain of SPIB (Q01892 whole entry): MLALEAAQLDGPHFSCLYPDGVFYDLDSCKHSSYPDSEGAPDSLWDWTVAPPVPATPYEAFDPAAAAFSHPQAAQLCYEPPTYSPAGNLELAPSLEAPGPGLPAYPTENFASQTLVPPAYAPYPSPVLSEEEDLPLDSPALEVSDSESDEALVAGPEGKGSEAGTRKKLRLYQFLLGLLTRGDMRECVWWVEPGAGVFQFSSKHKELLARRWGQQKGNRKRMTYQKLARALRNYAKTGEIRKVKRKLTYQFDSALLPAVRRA
sequence,measurement,setting,value
CGCCCT,binding signal,FLI1,"1.44 fold enrichment (6-mer frequency, TF over GST control)"
same,binding signal,ELK1,"1.36 fold enrichment (6-mer frequency, TF over GST control)"
same,binding signal,GABPA,"1.37 fold enrichment (6-mer frequency, TF over GST control)"
same,binding signal,ERG,"1.31 fold enrichment (6-mer frequency, TF over GST control)"
same,binding signal,ELF1,"1.43 fold enrichment (6-mer frequency, TF over GST control)"
same,binding signal,EHF,"1.35 fold enrichment (6-mer frequency, TF over GST control)"
same,binding signal,SPI1,"1.24 fold enrichment (6-mer frequency, TF over GST control)"
same,binding signal,SPIB,"1.36 fold enrichment (6-mer frequency, TF over GST control)"
same,binding signal,ELK3,"1.5 fold enrichment (6-mer frequency, TF over GST control)"
same,binding signal,FEV,"1.37 fold enrichment (6-mer frequency, TF over GST control)"
same,binding signal,ETV5,"1.29 fold enrichment (6-mer frequency, TF over GST control)"
same,binding signal,HSF1,"1.13 fold enrichment (6-mer frequency, TF over GST control)"
same,binding signal,SPIC,"1.21 fold enrichment (6-mer frequency, TF over GST control)"
same,binding signal,ELF4,"1.47 fold enrichment (6-mer frequency, TF over GST control)"
same,binding signal,ELK4,"1.1 fold enrichment (6-mer frequency, TF over GST control)"
same,binding signal,ETV2,"1.4 fold enrichment (6-mer frequency, TF over GST control)"
same,binding signal,ELF3,"1.04 fold enrichment (6-mer frequency, TF over GST control)"
same,binding signal,CRX,"1.11 fold enrichment (6-mer frequency, TF over GST control)"
same,binding signal,ETV1,"1.37 fold enrichment (6-mer frequency, TF over GST control)"
